KB-3-1 tox = qHTS assay for MDR1-selective chemotherapeutics: Primary screen using the parental adenocarcinoma cell KB-3-1. 400,000 compounds, 1.4% hits. KB-3-1 viability, CellTiter-Glo ATP luminescence, 72 h. Potency, µM (doses to about 46.1 µM), actives largely listed as cytotoxic. AID 1347075, 2019; also: nearly all actives have a fitted effect of over 60% in size
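Cytotoxicity in the drug-sensitive parental line KB-3-1 was scored as loss of CellTiter-Glo luminescence following 72 h incubation with compound. Values come from curve fitting of normalized concentration-response data.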
HT1080NT lethal = qHTS for induction of synthetic lethality in tumor cells producing 2HG: qHTS for the HT-1080-NT fibrosarcoma cell line. Potency, µM (series often up to 46.1 µM), without a hit: top-dose activity, negative = less viability, actives largely listed as cytotoxic. AID 686970, 2013. HT-1080-NT fibrosarcoma viability, CellTiter-Glo ATP luminescence, 48 h. 360,000 compounds, 1.6% hits;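 also: NT is the 2HG producing partner of a matched IDH1 knockdown line; 0% = DMSO-treated cells and -100% = media-only wells without cells; nearly all actives have a fitted effect of over 55% in size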
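Compounds were tested in concentration-response format on HT-1080-NT cells for 48 hours at 37 degrees C. Cell viability came from CellTiter-Glo luminescence; curves were classified by r2, response magnitude and activity.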
KB-V1 cytotox = qHTS assay for MDR1-selective chemotherapeutics: Primary screen using the drug-selected MDR subline cells KB-V1. KB-V1 MDR cells viability, CellTiter-Glo, 72 h. Potency, µM (titrated, usually from 46.1 µM), hits mostly cytotoxic. 400,000 compounds, 3.4% hits; also: nearly all actives have a fitted effect of over 60% in size
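qHTS viability screen in drug-selected KB-V1 MDR cells: 72 h compound treatment at 37 degrees C, ATP luminescence end point.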
HT1080 IDH1KD tx = qHTS for induction of synthetic lethality in tumor cells producing 2HG: qHTS for the HT-1080-IDH1KD cell line; HT-1080 IDH1 knockdown viability, ATP luminescence, 48 h; 360,000 compounds, 2% hits; Potency, µM (top dose mostly 46.1 µM), inactives show at the highest dose activity, negative = toxicity, actives largely listed as cytotoxic;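 also: 0% = DMSO wells and -100% = cell-free medium wells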
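IDH1KD HT-1080 cells, 750/well, RPMI + 5% FBS; compound pinned after 2 h settling; 48 h, 37 °C; CellTiter-Glo luminescence; % activity normalised to DMSO and no-cell wells; curves fitted, classed by r2 and efficacy.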
DT40 TDP1 CPT = qHTS for Inhibitors of human tyrosyl-DNA phosphodiesterase 1 (TDP1): qHTS in cells in presence of CPT | AID 686979, 2013 | chicken DT40 Tdp1-/-;hTDP1 cells + 20 nM CPT, ATP luminescence, 48 h | 420,000 compounds, 12% hits | Potency, µM (doses to about 46.2 µM), without a hit: at the highest dose activity change, negative = growth inhibition, actives largely listed as inhibitors; also: nearly all actives have a fitted effect of over 55% in size
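Cell growth measured by CellTiter-Glo luminescence after a minimum 48 h, 37 C compound exposure with 20 nM CPT in Tdp1-knockout DT40 cells stably expressing hTDP1, seeded 400/well; qHTS titration format.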
DT40 TDP1 no CPT = qHTS for Inhibitors of human tyrosyl-DNA phosphodiesterase 1 (TDP1): qHTS in cells in absence of CPT | DT40 Tdp1-/- hTDP1 cells, no CPT, ATP luminescence, 48 h | Potency, µM (doses to about 46.2 µM), for the others: top-dose activity change, negative = growth inhibition, most hits filed as inhibitors | 420,000 compounds, 15% hits | AID 686978, 2013; also: nearly all actives have a fitted effect of over 55% in size
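Camptothecin absent (DMSO only). Human TDP1-complemented DT40 knockout cells, 400 cells/well, 37 °C for minimum 48 hr; ATP measured via CellTiter-Glo, 30 min dark incubation, luminescence.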
Numbers without * were called inactive; i = inactive; u = inconclusive; x = not tested or not shown; [ ] = dose if it differs, or a comment. Most compounds without a hit are left out; they make up all but 19% or so of the library. Calls follow the shape of the dose curve; as a rule, active = well fitted curve in the direction sought with a large enough effect; inconclusive = small, poorly fitted or top-dose-only effect, or another doubt; inactive = no such curve, though single readings can be large; an effect the other way counts as inactive or inconclusive. Unless noted, % is scaled to controls: 0 for no effect and ±100 for the full control effect; potency is read from the fitted curve at half-maximal effect.

SMILES	KB-3-1 tox	HT1080NT lethal	KB-V1 cytotox	HT1080 IDH1KD tx	DT40 TDP1 CPT	DT40 TDP1 no CPT
COc1ccc(-c2ccc3[nH]c4c(c3c2)CCN2C(=O)[C@@H]([C@H](C)O)[C@@H](N(C)C(=O)Nc3cc(Cl)cc(Cl)c3)C[C@@H]42)cc1	u	u	i	15%	23µM*	15µM*
CC(C)c1ccccc1NC(=O)CNCCc1ccc(C(F)(F)F)cc1	i	-7%	u	-3%	u	26µM*
CCOC(=O)C1CCCN(C(=O)c2ccc(C(=O)c3ccccc3)cc2)C1 (configuration not stated)	i	-6%	i	0%	-20%	u
O=C(Nc1cccc(C(=O)Nc2ccc(Cl)cn2)c1)c1ccccc1	i	-2%	i	3%	u	-18%
CCN1CCN(S(=O)(=O)c2ccc(Cl)c(C(=O)N(C)Cc3ccc(C(C)(C)C)cc3)c2)CC1	u	u	i	u	u	12µM*
COc1ccc(N(CCOc2ccccc2)S(=O)(=O)c2ccccc2)cc1	i	-6%	i	-12%	u	16µM*
Cc1cc(C)c2cc(C#N)c(N3CCCN(S(=O)(=O)c4ccccc4)CC3)nc2c1	i	7%	i	2%	-7%	u
CCOC(=O)N1CCC(NS(=O)(=O)c2ccc(C#N)cc2)CC1	i	-4%	i	-1%	1%	-25%
CCn1c(NC(=O)c2ccc(COc3ccc(C)cc3[N+](=O)[O-])o2)nc2ccccc21	i	-3%[9.24 µM]	u	1%	16µM*	u
Cc1ccc(S(=O)(=O)CCC(=O)Nc2nc(-c3cccnc3)cs2)cc1	i	9%	i	19%	15µM*	u
Cc1ccc(S(=O)(=O)N2C[C@@H]3CCCC[C@@H]3[C@@H](C)[C@H]2CC(=O)c2ccccc2)cc1	i	6%	i	9%	15µM*	13µM*
COc1cc(C(=O)NNC(=O)/C=C/c2ccccc2)cc(OC)c1OC	i	-6%	i	-23%	-1%	-22%
O=C(O)c1ccccc1S(=O)(=O)CC(=O)N1CCCCC1	i	23%	i	13%	7%	-1%
O=C(NCCc1ccc2c(c1)OCCO2)c1cc(S(=O)(=O)N2CCCC2)ccc1Br	u	6%	21µM*	-1%	u	u
COc1ccc2c(c1)cc(C(=O)N[C@@H](CCSC)C(=O)N1CCC(C(=O)O)CC1)n2C	i	14%	i	13%	-2%	0%
COc1cc(C(=O)NCc2ccc3c(c2)CCN3C(=O)c2ccc(Cl)cc2)cc(OC)c1OC	i	x	i	x	23µM*	15µM*
CCn1c(N2CCN(S(=O)(=O)c3ccc(Cl)cc3)CC2)nc2ccccc21	u	-27%	8.2µM*	u	15µM*	15µM*
COc1cc(/C=C2\N=C(C)OC2=O)cc(OC)c1OC	i	11%	i	11%	u	u
COc1ccc(CC(=O)Nc2cccc3ccccc23)cc1OC	i	0%	i	-8%	u	u
COC(=O)[C@H](Cc1ccccc1)NC(=O)/C=C/[C@H]1O[C@@H](n2cc(C)c(=O)[nH]c2=O)C[C@@H]1O	i	17%	i	28%	0%	-4%
CCN(c1nc(N)c(C(=O)N=C(N)N)nc1Cl)C(C)C	i	-28%	i	u	21µM*	7.3µM*
C=CCc1cccc(C2Nc3ccccc3C(=O)N2O)c1O (configuration not stated)	u	u	u	-26%	-21%	-27%
C=CCNC(=S)NN=C1CCCCCCC1	i	-4%	i	8%	16µM*	26µM*
CCn1c(O)c(N=NC(=O)CNC(=O)c2cccnc2)c2ccccc21	i	-3%	u	-3%	-9%	u
O=C(/C=C/c1ccc(F)cc1)NC(Cc1c[nH]c2ccccc12)C(=O)O (configuration not stated)	i	7%	i	u	6%	-6%
SMILES	KB-3-1 tox	HT1080NT lethal	KB-V1 cytotox	HT1080 IDH1KD tx	DT40 TDP1 CPT	DT40 TDP1 no CPT
O=C(COc1cccc2cccnc12)N/N=C/c1ccccc1O	u	-15%	12µM*	-29%	15µM*	10µM*
COc1cccc(-c2cc(=O)c3cc(NC(=O)c4ccccc4)ccc3[nH]2)c1	1.6µM*	3.7µM*	i	3.7µM*	4.6µM*	4.1µM*
CC(=O)c1c(C)[nH]c(C(=O)N(C)CC(=O)Nc2ccc(Cl)c(C(F)(F)F)c2)c1C	i	-8%	i	3%	u	u
CC(=O)Nc1ccc(C(=O)CSc2nnc3cc(C)c4ccccc4n23)cc1	i	x	u	x	u	u
N#Cc1ccc(-c2ccc(F)cc2)nc1SCC(=O)Nc1sc2c(c1C#N)CCC2	i	-6%	i	-10%	-28%	-20%
CCc1ccc2nc(Nc3nc(COC)cc(=O)[nH]3)nc(C)c2c1	i	4%	21µM*	17%	9.2µM*	23µM*
CC(C)(C)SCCNC(=O)CN(c1ccc(F)cc1)S(C)(=O)=O	i	3%	i	7%	-16%	-6%
CCOC(=O)Nc1ccc2c(c1)C(=NO)c1ccccc1-2	u	2%	8.2µM*	11%	18µM*	21µM*
COC(=O)c1c(SCC(=O)Nc2cc(OC)cc(OC)c2)[nH]c2ccc(C)cc2c1=O	i	x	i	x	u	u

Bioassay records as filed in PubChem BioAssay.
